The record followed here is ChEMBL document CHEMBL4296182, “CO-ADD screening of NIH NCI Diversity Set V”.

For part of these data: Results with a measured potency or affinity are listed apart.

In one assay the test system is Staphylococcus aureus. As to the kind of experiment: Antibacterial activity against Staphylococcus aureus MRSA ATCC 43300 (CO-ADD:GP_020); MIC in CAMBH media using NBS plates, by Resazurin F(560/590). Type of assay: functional. The following applies: Concentration 20 uM, ASSAY_TEST Inhibition of Bacterial Growth, detection method Resazurin, Fluorescence (ex560/em590), MEDIA CAMHB, plate type 384well, CORNING #3640, time 18 hr.

The next assay relates to Acinetobacter baumannii. As to the kind of experiment: Antibacterial activity against Acinetobacter baumannii ATCC 19606 (CO-ADD:GN_034); MIC in CAMBH media using NBS plates, by Resazurin F(560/590). The format is functional. Particulars: Concentration 20 uM, ASSAY_TEST Inhibition of Bacterial Growth, detection method Resazurin, Fluorescence (ex560/em590), MEDIA CAMHB, plate type 384well, CORNING #3640, time 18 hr. On the technique in general: Resazurin is reduced to fluorescent resorufin, in cell work by metabolically active cells.

A further assay relates to Escherichia coli. As to the kind of experiment: Antibacterial activity against Escherichia coli ATCC 25922 (CO-ADD:GN_001); MIC in CAMBH media using NBS plates, by Resazurin F(560/590). Type of assay: functional. The following applies: Concentration 20 uM, ASSAY_TEST Inhibition of Bacterial Growth, detection method Resazurin, Fluorescence (ex560/em590), MEDIA CAMHB, plate type 384well, CORNING #3640, time 18 hr.

The test system of the next assay is Klebsiella pneumoniae. Particulars: Concentration 20 uM; ASSAY_TEST Inhibition of Bacterial Growth; detection method Absorption (OD600); MEDIA CAMHB; plate type 384well; NBS; CORNING #3640; time 18 hr.
Another assay deals with Candida albicans. The following applies: 20 µM.
The next assay has as its system Cryptococcus neoformans. Particulars: Concentration 20 uM; ASSAY_TEST Inhibition of Fungal Growth; detection method Resazurin; Absorption (OD600-OD570); plate type 384well; NBS; CORNING #3640.

As a reminder, the Inhibition is the change of the read-out against control, counted positive when it falls. On to `CC1=CC(C)(C)N=C(S)N1c1cccc2cc(S(=O)(=O)O)ccc12`, for which the Inhibition in the assay on Staphylococcus aureus was -5.5%; in the assay on Acinetobacter baumannii, 9.59%; in the assay on Escherichia coli, -20.55%; with Klebsiella pneumoniae, 7.04%; in the assay with Candida albicans, 8.59%; in the assay with Cryptococcus neoformans, 39.69%.
For the compound `CCCCN1C(=O)CC2CCOC21C` (stereo not drawn), the Inhibition in the assay on Staphylococcus aureus is 9.16%; in the assay with Acinetobacter baumannii it was -12.54%; with Escherichia coli it was 6.99%; in the assay on Klebsiella pneumoniae, 9.62%; in the assay with Candida albicans, 10.6%; in the assay on Cryptococcus neoformans, -12.41%.
`Clc1nc(Cl)nc(-c2cn(-c3ccccc3)c3ccccc23)n1`: the Inhibition in the assay on Staphylococcus aureus is 19.15%; with Acinetobacter baumannii, 12.32%; with Escherichia coli it was 3.43%; in the assay on Klebsiella pneumoniae it was 3.41%; in the assay on Candida albicans it was -0.1%; in the assay with Cryptococcus neoformans, 5.66%.
For `CCOC(=O)Nc1csnn1`, the Inhibition in the assay with Staphylococcus aureus was 13.65%; with Acinetobacter baumannii, -5.72%; in the assay with Escherichia coli, 13.49%; in the assay with Klebsiella pneumoniae it was 14.72%; in the assay on Candida albicans it was 5.16%; with Cryptococcus neoformans, -5.84%.
For the compound `CC1(C)CC(=O)C(CC(=O)c2ccccc2)=C(NNC(=N)N)C1`, the Inhibition is 1.47% in the assay with Staphylococcus aureus; 8.18% in the assay with Acinetobacter baumannii; 4.18% with Escherichia coli; -0.42% in the assay on Klebsiella pneumoniae; 5.62% in the assay on Candida albicans; -4.09% with Cryptococcus neoformans.
As to `COc1ccc(C2OC3=Nc4cc(C)c(C)cc4NC3=C2O)cc1` (stereo not drawn), the Inhibition in the assay with Staphylococcus aureus was 19.36%; in the assay with Acinetobacter baumannii, 6.66%; in the assay with Escherichia coli, 1.83%; in the assay with Klebsiella pneumoniae, 7.32%; with Candida albicans, 1.04%; with Cryptococcus neoformans, -7.87%.
For `C=CCN=C(NC#N)SC`, the Inhibition in the assay with Staphylococcus aureus is -6.06%; in the assay with Acinetobacter baumannii it was -0.66%; in the assay on Escherichia coli it was -1.07%; in the assay on Klebsiella pneumoniae, 5.62%; in the assay with Candida albicans it was -0.02%; in the assay with Cryptococcus neoformans, 0.87%.
With `CN(C)CCCn1c2c3ccccc3ccc2c2oc(=O)c3ccccc3c21.Cl`, the Inhibition in the assay with Staphylococcus aureus was 14.28%; in the assay with Acinetobacter baumannii it was -7.18%; in the assay on Escherichia coli, 12.65%; in the assay on Klebsiella pneumoniae it was 11.13%; with Candida albicans, 0.85%; in the assay on Cryptococcus neoformans, -2.35%.
For `CCCCOC(=O)c1cccnc1`, the Inhibition in the assay on Staphylococcus aureus was 2.44%; in the assay with Acinetobacter baumannii, -6.99%; in the assay on Escherichia coli it was 12.49%; in the assay with Klebsiella pneumoniae, 13.5%; in the assay on Candida albicans, 1.04%; in the assay with Cryptococcus neoformans, -0.89%.
With `Cc1ccc(S(=O)(=O)N(C)C)cc1[N+](=O)[O-]`, the Inhibition in the assay with Staphylococcus aureus is -7.75%; in the assay with Acinetobacter baumannii it was -5.08%; in the assay on Escherichia coli, -0.42%; with Klebsiella pneumoniae, 1.49%; in the assay on Candida albicans it was 0.81%; in the assay with Cryptococcus neoformans, -3.84%.
As to `CCN(CC)CCN1C(=O)c2cccc3cc(N)cc(c23)C1=O`, the Inhibition is -0.77% in the assay with Staphylococcus aureus; 7.97% in the assay on Acinetobacter baumannii; 10.46% with Escherichia coli; 12.53% with Klebsiella pneumoniae; -0.17% in the assay on Candida albicans; -5.58% in the assay with Cryptococcus neoformans.
In the case of `O=C(Nc1nnc(C(F)(F)F)s1)c1c(F)cccc1F`, the Inhibition came out at 18.6% in the assay with Staphylococcus aureus; 12.37% in the assay on Acinetobacter baumannii; 3.33% in the assay with Escherichia coli; 14.22% in the assay on Klebsiella pneumoniae; 14.6% in the assay on Candida albicans; 22.23% with Cryptococcus neoformans.
As for `N#CC1=C(Nc2ccccc2Cl)SC(c2ccccc2O)NC1=O` (stereo not drawn), the Inhibition in the assay on Staphylococcus aureus is 1.74%; in the assay with Acinetobacter baumannii, -8.74%; in the assay with Escherichia coli, 4.44%; in the assay on Klebsiella pneumoniae, 12.14%; in the assay with Candida albicans, 4.82%; in the assay with Cryptococcus neoformans it was -3.28%.
Consider `Cc1cc(O)c(-c2cc(O)c(C)cc2O)cc1O`, for which the Inhibition was 5.49% with Staphylococcus aureus; -9.17% with Acinetobacter baumannii; 6.61% with Escherichia coli; 0.01% in the assay on Klebsiella pneumoniae; 5.95% with Candida albicans; 17.06% in the assay with Cryptococcus neoformans.
With `Cc1cnc2cc(Cl)ccc2c1SCC(=O)O`, the Inhibition is 2.5% in the assay with Staphylococcus aureus; 10.23% in the assay on Acinetobacter baumannii; 1.72% in the assay with Escherichia coli; 11.14% with Klebsiella pneumoniae; 11.6% in the assay with Candida albicans; -9.96% in the assay with Cryptococcus neoformans.
Regarding `CC1=Nc2ccccc2/C1=C\c1c(C)[nH]c2ccccc12`, the Inhibition with Staphylococcus aureus is 7.03%; with Acinetobacter baumannii, 6.7%; in the assay with Escherichia coli, 0.88%; in the assay with Klebsiella pneumoniae, 14.94%; in the assay on Candida albicans it was 6.28%; in the assay on Cryptococcus neoformans it was -2.97%.
Consider `Cl.O=C(O)c1ccc(NCc2nc3ccccc3[nH]2)cc1`, for which the Inhibition is 0.21% in the assay with Staphylococcus aureus; -0.88% in the assay on Acinetobacter baumannii; -3.07% in the assay with Escherichia coli; 12.5% with Klebsiella pneumoniae; 1.6% in the assay with Candida albicans; -6.81% in the assay with Cryptococcus neoformans.
For the compound `NS(=O)(=O)c1ccc(Nc2ccccc2)c([N+](=O)[O-])c1`, the Inhibition with Staphylococcus aureus was 4.64%; in the assay with Acinetobacter baumannii, 12.63%; in the assay on Escherichia coli, -4.87%; with Klebsiella pneumoniae, 9.32%; with Candida albicans, 7.16%; in the assay with Cryptococcus neoformans, -1%.
